Rows were chosen to be rich in hits. Some 19% of all compounds tested hit in one or more screens of this group.
uPA generation: blocks generation of uPA at the cell surface; AID 540303; Potency, µM (series often up to 38.3 µM), actives largely listed as inhibitors; 0.31% of 330,000 active; cell surface uPA generation assay, qHTS; active means well fitted inhibition curve with a large enough effect; inconclusive means small, poorly fitted or top-dose-only effect; inactive means no such curve, though single readings can be large or run the other way; tested in mouse RAW 264.7 cells; further: nearly all actives have a fitted effect of over 55% in size
IL1B secr inh: inhibitors of inflammasome signaling (IL-1 beta secretion); activity change, % at 57.5 µM; THP-1 LPS/ATP IL-1B secretion, AlphaLISA, 16 h; active compounds read low; 4.7% of 360,000 active; AID 743279; in the data active means activity change below about -50%; inconclusive means mostly about -30% to -49%
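Secreted IL-1B measured by AlphaLISA bead assay after 16 h compound exposure of THP-1 cells; compounds (final up to 57.5 uM) added 1 h before LPS (250 ng/mL) and ATP (1.25 mM) stimulation; lower signal means less secretion.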
HT1080NT lethal: kills 2HG-producing HT-1080-NT fibrosarcoma cells | Potency, µM (series often up to 46.1 µM), most hits filed as cytotoxic | 1.6% of 360,000 active | HT-1080-NT fibrosarcoma viability, CellTiter-Glo ATP luminescence, 48 h;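 further: NT is the 2HG producing partner of a matched IDH1 knockdown line; nearly all actives have a fitted effect of over 55% in size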
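Fibrosarcoma NT cells, 750 per well in 5% FBS RPMI, were exposed to compound for 48 hours. Viability: CellTiter-Glo luminescence.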
HT1080 IDH1KD tx: kills HT-1080 cells with IDH1 knockdown; HT-1080 IDH1 knockdown viability, ATP luminescence, 48 h; Potency, µM (titrated, usually from 46.1 µM), actives largely listed as cytotoxic; 2% of 360,000 active
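% activity derives from luminescence (CellTiter-Glo), normalised to DMSO and no-cell wells. HT-1080-IDH1KD cells, 750/well, had 48 h compound exposure at 37 °C.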
TDP1 cell CPT: DT40-hTDP1 cell growth loss with CPT; chicken DT40 Tdp1-/-;hTDP1 cells + 20 nM CPT, ATP luminescence, 48 h; Potency, µM (top dose mostly 46.2 µM), most hits filed as inhibitors; 12% of 420,000 active; AID 686979; further: nearly all actives have a fitted effect of over 55% in size
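Chicken DT40 Tdp1-/- cells stably complemented with human TDP1 were seeded at 400 cells/well in medium containing 20 nM camptothecin, exposed to pin-transferred compounds, and grown at 37 °C for at least 48 hr. Viability was read as ATP luminescence.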
DT40 TDP1 no CPT: qHTS for Inhibitors of human tyrosyl-DNA phosphodiesterase 1 (TDP1): qHTS in cells in absence of CPT. DT40 Tdp1-/- hTDP1 cells, no CPT, ATP luminescence, 48 h. Potency, µM (series often up to 46.2 µM), most hits filed as inhibitors. 15% of 420,000 active. AID 686978, 2013; further: nearly all actives have a fitted effect of over 55% in size
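A cellular qHTS used chicken DT40 cells lacking endogenous Tdp1 but carrying stably transfected human TDP1. Compounds were applied without camptothecin, and cell growth kinetics were judged by ATP-dependent luminescence after ≥48 hr.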
Numbers stand for hits; n = inactive; u = inconclusive; x = no result given; ! = not active in a repeat; [ ] = dose if it differs, or a comment. Unless noted, the call rests on the fitted dose curve; in most records, active means well fitted curve in the direction sought with a large enough effect; inconclusive means small, poorly fitted or top-dose-only effect, or another doubt; inactive means no such curve, though single readings can be large; an effect the other way counts as inactive or inconclusive.

SMILES | uPA generation | IL1B secr inh | HT1080NT lethal | HT1080 IDH1KD tx | TDP1 cell CPT | DT40 TDP1 no CPT
Cc1cccc2sc(N(CCCN(C)C)C(=O)CN3C(=O)c4ccccc4C3=O)nc12 | n | n | n | n | u | u
CCN(CC)S(=O)(=O)c1ccc(NC(=O)c2ccc(Sc3nncn3C)c([N+](=O)[O-])c2)cc1 | n | -91 | n | n | u | u
CN1C(=O)c2ccc(NC(=S)NC(=O)C(C)(C)C)cc2C1=O | n | n | n | n | n | n
O=C(Cc1cccs1)NCc1cccc(Br)c1 | n | n | n | n | n | n
O=C(CSc1ncc2c(n1)-c1ccccc1N(Cc1ccc(F)cc1)S2(=O)=O)NCc1ccccc1 | x | x | x | x | n | n
C=C(C)c1cccc(C(C)(C)NC(=O)NC2CC(C)(C)NC(C)(C)C2)c1 | n | n | n | n | u | n
CCc1cccc(C)c1NC(=O)C1CCN(S(=O)(=O)Cc2ccccc2)CC1 | x | x | x | x | n | n
CN1CCc2c(sc(/N=C/c3c[nH]c4ccccc34)c2C(N)=O)C1 | n | u | n | n | n | 16.4µM
O=C(NCc1ccc(Cl)cc1)c1cc2ccccc2o1 | x | x | x | x | n | n
O=C(c1ccccc1)C1OC1C(=O)c1ccccc1 (stereo not given) | n | -96 | u | u | 4.1µM | 6.5µM
CN(C)c1ncc2ncc(=O)n(C3CC3)c2n1 | x | x | x | x | u | n
CC1CN(Cc2ccco2)C(=S)NC1=O (stereo not given) | n | n | n | n | n | n
COc1ccc(C(=O)c2cn(CC(=O)Nc3cc(OC)cc(OC)c3)c3ccc(OC)cc3c2=O)cc1 | x | x | x | x | n | u
CCOc1cc(CNCCSc2nnnn2C)ccc1OCc1ccc(Cl)cc1Cl | x | x | x | x | 25.9µM | 25.9µM
CCn1cc(C(=O)NCc2cccc(F)c2)c(=O)c2cc(F)c(N3CCN(C(=O)c4ccco4)CC3)cc21 | n | -54 | 13µM | 23µM | 5.8µM | 8.2µM
COc1ccc2cc(C(=O)/C=C/c3cc(OC)c(O)c(OC)c3)ccc2c1 | n | -98 | 21µM | 16µM | 10µM | 9.2µM
COc1cc(C(=O)NCC(c2ccc(N(C)C)cc2)N2CCCC2)cc(OC)c1OC (stereo not given) | x | x | x | x | 18µM | u
Cc1cc(=O)oc2cc(OCC(=O)Nc3ccc(CN4CCOCC4)cc3)ccc12 | n | n | n | n | u | n
CCc1ccc2[nH]c(=O)c(CN(CCN(C)C)C(=S)NCc3ccco3)cc2c1 | n | -73.9 | n | u | u | u
Cc1ccc2c(c1)C(=O)C(=O)N2CCCOc1ccccc1C | n | u | u | n | 3.26µM | 2.91µM
Cc1[nH]c(=O)[nH]c(=O)c1S(=O)(=O)Nc1cccc([N+](=O)[O-])c1C | n | n | n | n | n | n
C=C(Br)Cn1c(CC(C)C)nc2ccccc21 | n | n | n | n | 12µM | 9.2µM
c1ccc2c(c1)CCN(Cc1nnnn1Cc1ccc3c(c1)OCO3)C2 | n | n | n | n[9.24 µM] | n | n
CCN1CCN(c2nc(-c3ccccc3)c3ccccc3n2)CC1 | n | u | 13µM | u | u | u
C=CCN(c1ccccc1OC)S(=O)(=O)c1cccc(C(=O)NCC(c2ccc(OC)cc2)N2CCCC2)c1 (stereo not given) | n | u | n | n | 3.66µM | 7.31µM
O=C(c1ccc(S(=O)(=O)N2CCCC2)cc1)N1CCN(Cc2ccc3c(c2)OCO3)CC1 | n | n | n | n | u | 16.4µM
C=CCN=C(NC#N)SCc1ccccc1 | n | n | n | n | n | n
